Data reported in PubChem BioAssay AID624351 (Southern Research Specialized Biocontainment Screening …, 2012).
The whole screen tested about 2,400 compounds, of which about 1,400 (58%) were called active. So high a share suggests a set chosen from earlier hits. The list shows a part of the results. A number with no mark means an inactive call.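 The calls were made as follows: active = inhibition of 30% or more at any tested dose; inconclusive = primary hits over the limit that were never retested; inactive = the rest.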

assay: coupled detection enzyme interference, dose response, artefact control for MgcRacGAP inhibitor project, biochemical, coupled enzyme counter-screen (AID 624351); conditions: ADP Hunter coupled enzyme counter-screen, fluorescence, no MgcRacGAP; series mostly up to 80 µM; inhibition: at the top concentration;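 also: signal is the ADP detection kit reading of free GDP without any GAP enzyme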;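 as to inhibition: 0% = median positive control wells and 100% = median negative control wells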

| Compound | inhibition [%] | IC50 |
| --- | --- | --- |
| Cc1c(O)ccc2c3c(c(=O)oc12)CCCC3 | – | 23.7 µM (active) |
| CC1(C)OC(=O)C(=Cc2ccc(-c3ccc(S(N)(=O)=O)cc3)o2)C(=O)O1 | -0.06 | – |
| CCN1CCCC1CNCC(=O)Nc1ccc(OC(F)(F)F)cc1 (stereo not drawn) | 16.9 | – |
| COc1cccc(CNCc2ccccc2Br)c1OC | 12.1 | – |
| CC(C)C(=O)Nc1ccc(Nc2ccccc2)cc1 | – | 52.3 µM (active) |
| COc1ccccc1N1CCN(CCCOc2ccc(F)cc2)CC1 | 19.5 | – |
| COc1cc(/C=C2/SC(=Nc3ccc(O)cc3)NC2=O)ccc1O | – | 27.2 µM (active) |
| COc1cc(-c2nc3cnccn3c2Nc2c(C)cccc2C)ccc1O | – | 52.8 µM (active) |
| COc1cc(/C=N\NC(=O)c2c(C)nc3cc(C)ccn23)ccc1O | – | 50.4 µM (active) |
| COc1ccc(/C=N/Nc2ncnc3sc4c(c23)CCCC4)cc1O | – | 69.1 µM (active) |
| CCOCCCNC(=S)N1CCN(Cc2ccc3c(c2)OCO3)CC1 | 21.8 | – |
| COc1cc(/C=N/NC(=O)C2=NNC(=O)C2C)ccc1O (stereo not drawn) | – | 74.7 µM (active) |
| O=C(CN1CCc2ccccc2C1)Nc1ccccc1C(F)(F)F | 8.43 | – |
| COc1cc2[nH]c(=S)nc(Nc3ccc(NC(C)=O)cc3)c2cc1OC | 4.2 | – |
| COc1cc(/C=C(/NC(=O)c2ccccc2)C(=O)Nc2ccc(O)cc2)c([N+](=O)[O-])cc1OC | – | 58 µM (active) |
| O=C1CCCC(O)=C1C=Nc1ccc(O)cc1 | – | 18.6 µM (active) |
| CCN(CC)c1ccc(NC(=O)c2ccc3c(c2)OCO3)cc1 | – | 66.8 µM (active) |
| Clc1nssc1=Nc1ccc(Br)cc1 | 15.1 | – |
| CCOCCCNC(=O)/C(C#N)=C/c1ccc([N+](=O)[O-])o1 | -11.2 | – |
| CCN(CC)C(=O)C1CCCN(Cc2ccc3c(c2)OCO3)C1 (stereo not drawn) | 11.7 | – |
| Cc1nc2c(=O)[nH]c(=S)[nH]c2[nH]c1=O | 0.49 | – |
| CCc1nc(Nc2ccc(O)cc2)c2oc3ccccc3c2n1 | – | 19.4 µM (active) |
| c1coc(CSSCc2ccco2)c1 | 0.48 | – |

| Compound | inhibition [%] | IC50 |
| --- | --- | --- |
| COc1ccc(-n2sc3ccc(F)cc3c2=O)cc1 | 22.9 | – |
| Cc1cc(-c2ccccc2)nc(N/N=C/c2ccc(N(C)C)cc2)n1 | – | 80 µM (active) |
| Oc1ccc(/C=N/Nc2nccnc2Cl)c(O)c1 | – | 12.8 µM (active) |
| Oc1ccc(Cl)cc1C=Nc1ccc2c3c(cccc13)CC2 | – | 14.8 µM (active) |
| COc1cc(/C=C/C(=O)OCC(=O)Nc2ccc3c(c2)OCO3)ccc1O | – | 42.1 µM (active) |
| CCOC(=O)Nc1ccc(OC(=O)Oc2ccc(NC(=O)OCC)cc2)cc1 | – | 41.3 µM (active) |
| COc1cc(/C=C/C(=O)OCC(=O)N(CC(C)C)c2c(N)n(Cc3ccccc3)c(=O)[nH]c2=O)ccc1O | – | 61.2 µM (active) |
| C#CCOCCOCCOCCNc1nc(N2CCN(C(=O)[C@H](CCCCN)n3cc([C@@H](N)CC(C)C)nn3)CC2)nc(N2CCN(C(=O)[C@H](CCCCN)n3cc([C@@H](N)CC(C)C)nn3)CC2)n1 | 2.16 | – |
| COc1cc(/C=C/C(=O)OCC(=O)NCCC2=CCCCC2)ccc1O | – | 51.8 µM (active) |
| Cc1ccc(S(=O)(=O)Nc2ccc(N(C)C)cc2)cc1 | – | 31.3 µM (active) |
| N=C(N)c1ccc(/C=C/c2ccc(C(=N)N)cc2O)cc1 | 11.6 | – |
| COc1cc(/C=N\NC(=O)CNC(=O)C2COc3ccccc3O2)ccc1O (stereo not drawn) | – | 35.8 µM (active) |
| COc1ccc(C2NC(=O)C(C#N)=C(S)N2c2cccc(C)c2)cc1OC (stereo not drawn) | 3.49 | – |
| O=C(Cc1coc2cc(O)ccc12)NNC(=O)c1ccc(Br)s1 | – | 35.2 µM (active) |
| Oc1ccc(-c2csc(Nc3ccccn3)n2)cc1 | – | 79.7 µM (active) |
| COc1ccccc1N1CCN(CC(=O)c2ccc(F)cc2)CC1 | -12.8 | – |
| COc1ccc(/C=N/Nc2nc(N3CCCC3)nc(N3CCCC3)n2)cc1O | – | 71.1 µM (active) |
| Cc1cc(NC(=O)CN2CCN(C)CC2)no1 | 17.2 | – |
| N#C/C(=C\c1cccnc1)C(=O)Nc1cccc2ccccc12 | 2.82 | – |
| O=c1ccn(-c2ccccc2)[nH]1 | – | 51.3 µM (active) |
| CS/C(=N\S(=O)(=O)c1cccs1)NC(=O)CSc1nc2ccccc2s1 | 4.26 | – |
| COC(=O)c1ccc2c(c1)C(C)(C)C(/C=C/c1ccccc1O)=[N+]2C | 23.1 | – |
| NC(N)=N/N=C/c1ccc(Cl)cc1Cl | 14.4 | – |

| Compound | inhibition [%] | IC50 |
| --- | --- | --- |
| COc1cc(/C=N/NC(=O)CCn2nnc3ccccc32)ccc1O | – | 53.8 µM (active) |
| O=C(c1cccnc1)N1CCN(Cc2cccc(Br)c2)CC1 | 0.22 | – |
| Oc1ccc(NCc2ccccc2OCc2ccccc2F)cc1 | -18.7 | – |
| O=[N+]([O-])c1cc([N+](=O)[O-])c2nonc2c1Nc1ccc(O)cc1 | – | 44.7 µM (active) |
| c1ccc(-c2ccccc2OCCOCCN2CCOCC2)cc1 | 28 | – |
| CCOC(=O)c1c(C)n(-c2ccc(C)cc2)c2ccc(OCC(O)CNCC3CCCO3)cc12 (stereo not drawn) | 20.3 | – |
| CC1=NN(c2cccc(C(=O)O)c2)C(=O)/C1=C\C=C\c1ccco1 | 5.84 | – |
| c1cc2c(cc1CNc1ccc(N3CCOCC3)cc1)OCO2 | – | 4.31 µM (active) |
| C=CCc1cc(OC)ccc1OCCN1CC(C)OC(C)C1 (stereo not drawn) | 28.6 | – |
| C/C(CC(=O)Nc1ccc(N(C)C)cc1)=N\NC(=O)c1ccc([N+](=O)[O-])cc1Cl | – | 61.6 µM (active) |
| Oc1ccc(/C=N/Nc2nn3cnnc3c3ccccc23)cc1 | – | 23.3 µM (active) |
| COc1ccc2c(c1)-c1nc(/N=C/c3c(O)ccc4ccccc34)sc1CC2 | – | 62.7 µM (active) |
| CSc1nc(O)c(/C=C2\C=Nc3ccccc32)[nH]1 | – | 33.2 µM (active) |
| O=C1NC2c3c(I)sc(I)c3C(=O)C2O1 (stereo not drawn) | -1.56 | – |
| Cc1cc(Br)cc(C=Nc2ccc(N3CCOCC3)cc2)c1O | – | 14.7 µM (active) |
| S=c1[nH]nc(-c2ccncc2)n1/N=C/c1ccccc1 | – | 39.6 µM (active) |
| COc1c(-c2ccc(O)c(O)c2)oc2cc(O)cc(O)c2c1=O | – | 34 µM (active) |
| CC1=NN(c2ccccc2)C(=O)/C1=C/C=C/c1ccc(N(C)C)cc1 | 2.39 | – |
| CCOc1ccc(C2NC(=O)C(C#N)=C(S)N2c2cccc(C)c2)cc1OC (stereo not drawn) | 3.96 | – |
| O=C1/C(=C\c2ccc(O)cc2)SC(=S)N1/N=C/c1ccc(O)cc1 | – | 72.7 µM (active) |
| O=S(=O)(O)c1ccc(O)c2cc(Nc3ccccc3)ccc12 | 17.6 | – |
| COc1ccc2cc(CNCCOCCOCCNCc3ccc4cc(OC)ccc4c3)ccc2c1 | 8.48 | – |
| O=c1cc(-c2ccc(O)c(O)c2)oc2cc(O)c([C@@H]3O[C@H](CO)[C@@H](O)[C@H](O)[C@H]3O)c(O)c12 | – | 59 µM (active) |

| Compound | inhibition [%] | IC50 |
| --- | --- | --- |
| CCN(CC)CCOC(=O)c1ccc(N/C=C(/C#N)c2nc(-c3ccc(OC)c(OC)c3)cs2)cc1 | 5.84 | – |
| CCCN1C(=O)/C(=C/c2cc(C)n(C)c2C)SC1=Nc1ccc(OCC)cc1 | -18.7 | – |
| COc1ccc(OC(=O)COc2ccc(C)cc2)cc1 | 28.1 | – |
| C=CCn1c(N/N=C/c2ccc(O)cc2)nc2ccccc2c1=O | – | 66.7 µM (active) |
| OCCN(CCO)c1ccc2ccccc2c1 | – | 65 µM (active) |
| O=S1(=O)N=C(Nc2ccc(O)cc2)c2ccccc21 | – | 29.2 µM (active) |
| Nc1ccc(N2CCOCC2)c(Cl)c1 | – | 51.3 µM (active) |
| C=CCN(CC=C)C(=O)C1CCN(Cc2ccc(OCc3ccccc3)cc2)CC1 | 13.8 | – |
| Nc1ccc2c(c1)[nH]c(=O)c1cc(N)ccc12 | – | 16.6 µM (active) |
| O=C(CN1CCCCC1)Nc1ccc(N2CCCCCC2)cc1 | 0.64 | – |
| OCCCCNc1cccc2ccccc12 | – | 34.5 µM (active) |
| CN=c1scc(C)n1/N=C/c1ccc(O)cc1O | – | 10.1 µM (active) |
| COc1ccc(N)cc1NC(=O)CN1CCOCC1 | 26.4 | – |
| CCN1CCN(CC(O)COC(c2ccccc2)c2ccccc2C)CC1 (stereo not drawn) | 27 | – |
| COc1ccc(C2CC(c3ccc4ccccc4c3)=NN2C(=O)CNC2CCCCC2)cc1 (stereo not drawn) | 8.63 | – |
| O=C1C(Cl)=C(NCCc2ccccc2)C(=O)c2ccccc21 | 6.08 | – |
| CC(=O)N1CCC(=NNC(=O)c2cc3ccccc3cc2O)CC1 | 24.4 | – |
| O=C(/C=C/c1ccc(O)c(O)c1)NC(=O)c1ccccc1O | – | 21.9 µM (active) |
| N#CC1=C(S)N(c2ccccc2)C(c2ccc(-c3cccc(Cl)c3)o2)NC1=O (stereo not drawn) | 3.56 | – |
| CCN(CC)CCn1c2ccccc2c(=O)c2c(O)ccc(O)c21 | -1.29 | – |
| COc1ccc(CN2CCC(N(CCc3ccccc3)Cc3ccccc3)CC2)c(OC)c1 | 18.9 | – |
| Nc1c(Cl)ncnc1N/N=C/c1ccc(O)cc1 | – | 15.1 µM (active) |
| C=CCc1cc(Cl)ccc1OCCNCCN1CCOCC1 | 22.5 | – |

| Compound | inhibition [%] | IC50 |
| --- | --- | --- |
| COc1ccc(NC2CCCN(C(=O)c3ccc(C(C)=O)s3)C2)cc1 (stereo not drawn) | – | 80.4 µM (active) |
| O=C1C(SCCO)=C(SCCO)C(=O)c2ccccc21 | -5.33 | – |
| COc1ccc(Nc2ccccc2)c(C)c1 | – | 37.4 µM (active) |
| CN(C)c1cc(NC(=O)CN2CCCC2)c2ccccc2n1 | 28.4 | – |
| NSc1nc(N)c2nc(-c3ccccc3)c(-c3ccccc3)nc2n1 | 5.16 | – |
| Cc1cc2nc(/N=C(\N)NC(=O)N3c4ccccc4Sc4ccccc43)nc(C)c2cc1C | 17.8 | – |
| Cc1c(NC(=O)CN2CC(C)OC(C)C2)c(=O)n(-c2ccccc2)n1C (stereo not drawn) | 22.8 | – |
| O=S(=O)(c1ccc2ccccc2c1)N1CCN(C2CCN(Cc3ccccc3)CC2)CC1 | 23.3 | – |
| O=C(CNC(=O)C1COc2ccccc2O1)N/N=C/c1ccc(O)cc1O (stereo not drawn) | – | 66.8 µM (active) |
| S=c1[nH]c2ccccc2n2c(=S)[nH]nc12 | – | 51.8 µM (active) |
| CN(C)C(=S)N=c1ssc(=S)n1Cc1ccccc1 | 7.07 | – |
| CCc1nnc(N/N=C/c2cc(Br)c(O)cc2O)n1N | – | 72.7 µM (active) |
| O=C1N=c2ccccc2=C1c1sc(Nc2ccc(O)cc2)nc1O | 20.5 | – |
| Oc1ccc(/C=N/Nc2cc(N3CCOCC3)nc(N3CCOCC3)n2)cc1 | – | 49.2 µM (active) |
| O=C(O)CCCNC(=O)/C=C/c1ccco1 | -3.21 | – |
| CC(=O)NN1C(=O)/C(=C\c2ccc(Br)o2)SC1=S | 6.09 | – |
| COc1ccc(N2C(=O)/C(=C/N(C)C)NC2=S)cc1 | – | 77.5 µM (active) |
| Nc1nc(Sc2ccc([N+](=O)[O-])c3nonc23)c2[nH]cnc2n1 | 0.9 | – |
| CCOc1cc(/C=N/NC(=O)c2cc(C3CC3)[nH]n2)ccc1O | – | 56.1 µM (active) |
| CCN(Cc1ccncc1)Cc1ccc(OC)c(OC)c1 | 3.65 | – |
| COc1ccc(CNCc2cccc(OC)c2OC)cc1Br | 18.2 | – |
